TDP1 inh – TDP1 (human) enzyme inhibition; Q9NUW8; recombinant TDP1, AlphaScreen DNA substrate cleavage; Potency, µM (titrated, usually from 130 µM), without a hit: at the top dose activity change, negative = inhibition, usual class: inhibitors; 350,000 compounds, 0.28% hits; AID 485290; further: potency means the concentration at half of the fitted maximal effect; on the % scale 0 is the no-effect control and ±100 the full control effect; nearly all actives have a fitted effect of over 40% in size
Target sequence (Q9NUW8 whole entry, looked up): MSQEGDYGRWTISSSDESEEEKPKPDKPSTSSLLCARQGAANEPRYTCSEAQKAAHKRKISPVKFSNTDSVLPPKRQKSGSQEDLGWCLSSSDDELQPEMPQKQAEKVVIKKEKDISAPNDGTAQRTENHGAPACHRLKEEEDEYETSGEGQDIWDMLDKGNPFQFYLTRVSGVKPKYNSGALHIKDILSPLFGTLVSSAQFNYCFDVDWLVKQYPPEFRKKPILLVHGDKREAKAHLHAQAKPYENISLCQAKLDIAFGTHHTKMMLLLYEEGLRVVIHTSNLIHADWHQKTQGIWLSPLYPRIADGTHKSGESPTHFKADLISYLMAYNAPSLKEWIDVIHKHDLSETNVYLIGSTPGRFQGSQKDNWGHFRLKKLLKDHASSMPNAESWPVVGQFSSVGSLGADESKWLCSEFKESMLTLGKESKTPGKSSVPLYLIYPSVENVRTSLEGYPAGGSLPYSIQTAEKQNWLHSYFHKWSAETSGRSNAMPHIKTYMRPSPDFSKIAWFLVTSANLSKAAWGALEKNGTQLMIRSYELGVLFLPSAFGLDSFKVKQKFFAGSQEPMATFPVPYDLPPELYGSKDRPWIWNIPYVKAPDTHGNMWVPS
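Signal: AlphaScreen proximity between streptavidin donor and anti-FITC acceptor beads on intact substrate. Reaction: Tdp1 1 nM, substrate 15 nM final, 5 min RT after 15 min compound preincubation.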
TGFb SMAD3 inh – blocks TGF-b signaling | 410,000 compounds, 1.2% hits | AID 588855 | Potency, µM (doses to about 46.1 µM), inactives show at the top dose activity, negative = inhibition, most hits filed as inhibitors | HepG2 CAGA-GFP TGF-b/SMAD3 reporter, GFP fluorescence, 18 h; TGF-beta stimulated, 500 pg/mL final; further: potency means the concentration at half of the fitted maximal effect; on the % scale 0 is the no-effect control and ±100 the full control effect; nearly all actives have a fitted effect of over 65% in size
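Per well, imaged GFP fluorescence of HEPG2 CAGA-GFP cells gives the signal; cells get compound, then TGF-beta (500 pg/mL final), 18 h at 37 degrees C; %Activity versus -TGF-beta and +DMSO controls.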
HepG2 viability – HepG2 cytotoxicity, counter-screen for TGF-b inhibitors; HepG2 CAGA-GFP viability, ATP luminescence, 18 h; Potency, µM (highest dose often 46.1 µM), for the others: at the top dose activity change, negative = cytotoxicity, usual class: cytotoxic; 410,000 compounds, 0.76% hits; further: potency means the concentration at half of the fitted maximal effect
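CellTiter-Glo luminescence gave cytotoxicity after 18 hours at 37 degrees C. The cells were HepG2 CAGA-GFP in 1% FBS DMEM, stimulated with 500 pg/mL TGF-beta after compound addition. %Activity was normalised to no-cell wells (complete cell-killing) and DMSO (no toxicity), and curves were fitted and classified.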
TDP1 cell noCPT – qHTS for Inhibitors of human tyrosyl-DNA phosphodiesterase 1 (TDP1): qHTS in cells in absence of CPT | DT40 Tdp1-/- hTDP1 cells, no CPT, ATP luminescence, 48 h | Potency, µM (highest dose often 46.2 µM), for inactives: at the top dose activity change, negative = growth inhibition, actives largely listed as inhibitors | 420,000 compounds, 15% hits; further: potency means the concentration at half of the fitted maximal effect; on the % scale 0 is the no-effect control and ±100 the full control effect; nearly all actives have a fitted effect of over 55% in size
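No-CPT arm: Tdp1-/-;hTDP1 DT40 cells (400/well) plus compounds, incubated ≥48 hr at 37 °C. Readout CellTiter-Glo luminescence.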
IL-1B inflam inh – inhibitors of inflammasome signaling (IL-1 beta secretion); THP-1 LPS/ATP IL-1B secretion, AlphaLISA, 16 h; hits give low values; activity change, % at 57.5 µM; 360,000 compounds, 4.7% hits; AID 743279; in the data active means activity change below about -50%; inconclusive means mostly about -30% to -49%; further: on the % scale 0 is the no-effect control and ±100 the full control effect
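THP-1 cells pretreated 1 hr with compounds (up to 57.5 uM final), then stimulated with LPS (250 ng/mL final) plus ATP (1.25 mM final); secreted IL-1B measured by AlphaLISA after 16 hr, decreased signal indicating inhibition.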
DT40 TDP1 CPT – growth inhibition of DT40 Tdp1-/-;hTDP1 cells with camptothecin (screen for TDP1 inhibitors); chicken DT40 Tdp1-/-;hTDP1 cells + 20 nM CPT, ATP luminescence, 48 h; Potency, µM (top dose mostly 46.2 µM), for inactives: at the top dose activity change, negative = growth inhibition, hits mostly inhibitors; 420,000 compounds, 12% hits; further: potency means the concentration at half of the fitted maximal effect; on the % scale 0 is the no-effect control and ±100 the full control effect; nearly all actives have a fitted effect of over 55% in size
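Cell growth measured by CellTiter-Glo luminescence after a minimum 48 h, 37 C compound exposure with 20 nM CPT in Tdp1-knockout DT40 cells stably expressing hTDP1, seeded 400/well; qHTS titration format.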
Starred values were filed as active, the others as inactive; ? = inconclusive; nt = not tested or not shown; [ ] = dose if it differs, or a comment. This is a sample that favours compounds with a hit; in the whole collection about 19% have one here. Unless noted, the call rests on the fitted dose curve; in most records, active means well fitted curve in the direction sought with a large enough effect; inconclusive means small, poorly fitted or top-dose-only effect, or another doubt; inactive means no such curve, though single readings can be large; an effect the other way counts as inactive or inconclusive.

SMILES	TDP1 inh	TGFb SMAD3 inh	HepG2 viability	TDP1 cell noCPT	IL-1B inflam inh	DT40 TDP1 CPT
Cc1ccc(CCNS(=O)(=O)c2ccc(C)cc2)cc1	6%	-12%	-8%	-18%	-22	?
COc1ccc(CN2C(=O)N(c3ccc(F)cc3)C(=O)C2CC(=O)Nc2ccccc2)cc1 (stereo not given)	1%	10%	-23%	13µM*	nt	13µM*
CC(=O)c1cccc(NC(=O)C2CCCN(c3nnc(-n4cccc4)s3)C2)c1 (stereo not given)	10%	-19%	-9%	16µM*	nt	?
O=S(=O)(Nc1cc(F)ccc1F)c1ccc2[nH]c3c(c2c1)CCCCC3	4%	?	11µM*	?	nt	?
COC(=O)c1cc(NC(=O)c2cc3sccc3n2Cc2ccc(Cl)cc2)cc(C(=O)OC)c1	6%	-16%	-8%	?	nt	?
Cc1cccc(-n2nc([N+](=O)[O-])c(=NCc3cccnc3)n2O)c1	4%	?	-2%	?	22	12µM*
O=C(Nc1ccc(-c2nc3cc(NC(=O)c4ccccc4F)ccc3o2)cc1)c1ccccc1F	-2%	3%	-8%	13µM*	nt	15µM*
Cc1ccc2nc(C3CCCCC3)[nH]c2c1	nt	-7%	-23%	?	-17	-8%
CC(N)=NCCCC(N)C(=O)O (stereo not given)	9%[56.1 µM]	nt	nt	nt	nt	nt
C=CCC[C@@H](Cc1ccc(F)cc1)C(=O)OC[C@@H]1CCCN1C(=O)[C@H](CC=C)CC(=O)N[C@H](CO)Cc1ccccc1	1%	11µM*	-109%	18µM*	?	?
c1cc2c3c(cccc3c1)C(N1CCCCCC1)=N2	1%	-21%	-5%	-22%	5	-3%
CCCCc1nn2c(=O)cc(COC(=O)c3ccc(NC(=O)C(CC)CC)cc3)nc2s1	1%	-28%	-10%	-14%	nt	-17%
Cc1cc(C(=O)CN2c3cccc4cccc(c34)S2(=O)=O)c(C)n1C	4%	-22%	4%	3.3µM*	62	4.6µM*
CCOC(=O)c1cc(C)n(CC2CCC(C(=O)Nc3ccc(OC)cc3)CC2)c1C (stereo not given)	6%	?	-24%	21µM*	nt	15µM*
COc1ccc(/C=C/C(=O)Nc2nc3n(n2)C(c2ccccc2)C=C(c2ccccc2)N3)cc1 (stereo not given)	nt	-5%	-14%	5.8µM*	nt	7.3µM*
COc1cccc(CN2CCC(C(=O)Nc3ccc(Oc4cccnc4)cc3)CC2)c1	5%	?	-13%	?	5	?
CCc1ccc(OCc2nnc(-c3ccccc3Br)o2)cc1	50µM*	2%	1%	5%	-8	?
CCOC(=O)C1(Cc2cccc(F)c2)CCN(Cc2ccon2)CC1	nt	-5%	0%	?	8	4%
O=C1CCCc2c1[nH]c1ccc(CN3CCCCC3)cc21	-4%	-5%	-28%	?	-52*	16µM*
Cn1cccc1C(=O)N1CCC2(CC1)CN(Cc1ccc(C#N)cc1)C2	nt	nt	nt	-17%	nt	0%
CCN(CC)CCN(C(=O)c1ccc(C(=O)c2ccccc2)cc1)c1nc2ccc(OC)cc2s1	11%	-8%	-16%	7%	?	2%
CC1=C(C(=O)OC(C)C)[C@@H](c2cccc3nonc23)C([N+](=O)[O-])=C(C)N1	7%	nt	nt	15µM*	nt	?
O=S1(=O)N=C(Oc2ccccc2C(F)(F)F)c2ccccc21	3%	nt	nt	nt	nt	nt
O=c1[nH]c(=O)n(-c2ccccc2)c2c1C(C(F)(F)F)(C(F)(F)F)N=C(CCC1CCCCC1)N2	2%	-5%	-19%	18µM*	21	?
CC(=O)Nc1cc(-c2cccc(C(=O)N(C)C)c2)cn2c(-c3ccc(F)cc3)cnc12	nt	2%	-10%	?	nt	?
SMILES	TDP1 inh	TGFb SMAD3 inh	HepG2 viability	TDP1 cell noCPT	IL-1B inflam inh	DT40 TDP1 CPT
O=C(Nc1cccc(-c2nc3ccccc3[nH]2)c1)c1cccc(NC(=O)c2ccco2)c1	1%	?	-111%	18µM*	-95*	16µM*
CCC/C=C/c1ccc(CN2C(C(C)C)C(=O)N(Cc3cn(CCOCOC)nn3)CCS2(=O)=O)cc1 (stereo not given)	nt	-8%	0%	?	9	?
O=C(Cc1ccc([N+](=O)[O-])cc1)NCc1ccc2c(c1)OCO2	4%	6%	5%	-25%	0	-11%
COc1ccc(NC(=O)c2oc3ccccc3c2NC(=O)c2cc(C)cc(C)c2)c(OC)c1	-1%	-17%	-3%	-29%	nt	3%
COc1ccc(Cl)cc1NC(=O)c1cccc([N+](=O)[O-])c1O	nt	11µM*	-20%	8.2µM*	-1	12µM*
CCc1ccc(NC(=O)c2ccc(F)c(S(=O)(=O)NC3CCCCCC3)c2)cc1	10%	11µM*	-17%	21µM*	nt	?
C(=C\c1ccnc2ccccc12)/c1ccc(-[n+]2cc[n+](-c3ccc(/C=C/c4ccnc5ccccc45)cc3)cc2)cc1	nt	?	-27%	5µM*	nt	5.6µM*
CNC1C(O)C(OC2C(NC(=O)C(O)CN)CC(N)C(OC3OC(CN)C(O)C(O)C3O)C2O)OCC1(C)O (stereo not given)	6%	nt	nt	nt	nt	nt
O=C(NNC(=O)c1ccc(S(=O)(=O)N2CCCCC2)cc1)c1ccc(F)cc1	11%	-2%	5%	-13%	-1	-2%
Cc1ccc(NC(=O)Nc2cn(C)c(=O)c3ccccc23)c(Cl)c1	nt	3%	-22%	?	nt	?
CCn1c(CN2CCC(C)CC2)nc2cc(S(=O)(=O)N3CCCCC3)ccc21	nt	-13%	-49%	13µM*	-10	?
COc1cc(OC)cc(C(=O)Nc2cc(C)nn2-c2ccccc2)c1	1%[0.0935 µM]	5%	2%	-20%	-17	-29%
CSc1nnc(CSCc2ccc(Cl)cc2Cl)n1-c1ccccc1	2%	?	-2%	20µM*	-16	?
COc1ccc(OC)c(CCNC(=O)c2cnn(-c3ccccc3)c2-n2cccc2)c1	5%	?	-27%	1.8µM*	nt	23µM*
COc1cccc(C2=CC(c3ccc(N(C)C)cc3)n3nnnc3N2)c1 (stereo not given)	6%	4%	-30%	13µM*	-3	21µM*
COCCN1C(=O)N[C@@H](c2ccccc2)[C@H](C(=O)OC)[C@H]1C	6%[12.3 µM]	?	3%	-10%	10	-2%
Cc1ccc(C(=O)NC(=S)Nc2ccc(S(=O)(=O)N3CCN(C)CC3)cc2)cc1	4%	5%	-10%	21µM*	-6	16µM*
